# Records with an inconclusive call do not appear. A call without a number means that no potency is given here. Activity calls are given as the source filed them. Calls follow the shape of the dose curve; as a rule, active = well fitted curve in the direction sought with a large enough effect; inconclusive = small, poorly fitted or top-dose-only effect, or another doubt; inactive = no such curve, though single readings can be large; an effect the other way counts as inactive or inconclusive.
# Columns and labels:
# [1] = biological target: phosphoglycerate mutase (Leishmania major) (UniProt Q4Q090); experiment: qHTS Validation Assay to Find Inhibitors of Phosphoglycerate Mutase (AID 504548); conditions: Potency: inhibition qHTS; also: series mostly up to about 58 µM
# How it was run: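 Luminescent end-point read-out via Kinase-GloPlus after a 10-minute development. Reaction: 1.25nM Leishmania major PGAM with substrate and compound, 45 minutes at room temperature in TEA buffer (pH 7.6) with MgCl2 and Tween-20.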
# [2] = biological target: Ubiquitin carboxyl-terminal hydrolase 1 (Homo sapiens) (UniProt O94782); experiment: Inhibitors of USP1/UAF1: Pilot qHTS (AID 504865); also: nearly all actives have a fitted effect of over 35% in size; also: potency is read from the fitted curve at half-maximal effect
# How it was run: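 Enzyme-free wells gave the negative control, while test wells held 1nM USP1/UAF1 preincubated with compound for 15 min at room temperature. Ub-Rho at 150nM final started the reaction, and fluorescence at 480/540 nm was recorded kinetically.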
# [3] = qHTS for Inhibitors of ATXN expression: Validation of Cytotoxic Assay (AID 588349)
# How it was run: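 Cytotoxicity counter-screen: HEK293 cells exposed to compound titrations, 72 hr, 37 degrees C. Read-out is intracellular ATP (CellTiter Glo luminescence) as a viability measure.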
# [4] = qHTS for Inhibitors of ATXN expression: Validation (AID 588378); also: series mostly up to about 57 µM; nearly all actives have a fitted effect of over 75% in size
# How it was run: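 After a 2 h attachment and 24 h compound incubation, HEK293-ATXN2-FFLuc wells are read for fluorescence at 405 nm excitation/525 nm emission as a viability measure, then for Bright-Glo luminescence reflecting ATXN2 expression.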
# Chain of Ubiquitin carboxyl-terminal hydrolase 1 (Homo sapiens) (O94782 whole entry, looked up): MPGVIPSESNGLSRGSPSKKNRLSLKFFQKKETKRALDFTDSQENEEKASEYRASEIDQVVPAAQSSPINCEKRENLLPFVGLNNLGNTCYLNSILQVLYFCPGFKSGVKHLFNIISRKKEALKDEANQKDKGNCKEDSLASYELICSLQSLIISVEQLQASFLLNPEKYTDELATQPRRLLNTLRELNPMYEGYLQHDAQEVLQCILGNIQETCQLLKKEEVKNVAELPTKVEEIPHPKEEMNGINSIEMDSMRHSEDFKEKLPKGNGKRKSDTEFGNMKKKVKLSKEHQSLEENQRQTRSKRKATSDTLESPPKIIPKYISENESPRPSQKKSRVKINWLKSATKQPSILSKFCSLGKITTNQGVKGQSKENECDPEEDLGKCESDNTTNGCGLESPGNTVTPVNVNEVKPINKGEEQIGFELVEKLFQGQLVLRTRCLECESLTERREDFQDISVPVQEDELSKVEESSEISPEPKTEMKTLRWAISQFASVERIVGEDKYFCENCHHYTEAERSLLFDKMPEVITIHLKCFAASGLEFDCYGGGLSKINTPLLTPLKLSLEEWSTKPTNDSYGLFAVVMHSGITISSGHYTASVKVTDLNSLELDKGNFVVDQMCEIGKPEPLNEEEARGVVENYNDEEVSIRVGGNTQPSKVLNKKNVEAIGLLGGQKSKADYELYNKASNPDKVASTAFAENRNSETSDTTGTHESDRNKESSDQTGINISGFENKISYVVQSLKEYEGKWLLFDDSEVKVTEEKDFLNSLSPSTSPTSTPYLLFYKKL
# Chain of phosphoglycerate mutase (Leishmania major) (Q4Q090 1-553): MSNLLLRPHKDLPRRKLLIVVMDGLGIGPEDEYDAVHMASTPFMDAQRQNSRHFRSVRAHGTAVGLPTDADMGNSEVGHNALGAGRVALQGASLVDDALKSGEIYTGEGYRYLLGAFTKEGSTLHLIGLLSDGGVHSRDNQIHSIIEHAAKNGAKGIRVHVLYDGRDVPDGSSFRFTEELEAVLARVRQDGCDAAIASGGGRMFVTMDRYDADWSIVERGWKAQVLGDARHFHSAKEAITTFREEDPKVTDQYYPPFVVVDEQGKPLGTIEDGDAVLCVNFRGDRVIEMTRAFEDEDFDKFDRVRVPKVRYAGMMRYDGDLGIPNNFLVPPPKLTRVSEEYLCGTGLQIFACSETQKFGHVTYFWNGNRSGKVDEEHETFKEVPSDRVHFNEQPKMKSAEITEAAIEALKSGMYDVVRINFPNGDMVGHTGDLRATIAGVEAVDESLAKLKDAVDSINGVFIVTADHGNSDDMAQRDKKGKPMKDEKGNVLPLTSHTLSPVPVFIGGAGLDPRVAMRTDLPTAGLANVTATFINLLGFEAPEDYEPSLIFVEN
SMILES,Potency [1],Potency [2],Potency [3],Potency [4]
CC(N)C(=O)OC(C)(C)Cc1ccc(Cl)cc1 (centres undefined),inactive,inactive,inactive,inactive
COC1=C(OC)C(=O)c2ccccc2C1=O,inactive,17.8 µM (active),–,–
CC(=O)/C=C1\C(=O)N(C)c2ccccc21,inactive,inactive,–,–
CCCCCCCCCCCCCCCC(=O)NCC(COP(=O)([O-])OCC[N+](C)(C)C)OCC (centres undefined),inactive,79.4 µM (active),–,–
N=c1ccn2c(n1)O[C@H]1[C@H](O)[C@@H](CO)O[C@H]12,inactive,inactive,inactive,–
CCCCCC(O)c1cccc(OCc2ccc3ccccc3n2)c1 (centres undefined),inactive,–,–,–
CCCCCCCCCCCCCCCC(=O)OC(CC(=O)O)C[N+](C)(C)C (centres undefined),inactive,50.1 µM (active),–,–
CN1CCc2cc(O)c(O)cc2C(c2ccccc2)C1 (centres undefined),inactive,inactive,–,–
CCCCCCCCCCCCCCCCCCNC(=O)OCC(COP(=O)([O-])OCC[n+]1ccsc1)OC (centres undefined),inactive,–,–,–
COc1ccccc1N1CCN(CCCCNS(=O)(=O)c2cccc3c(N(C)C)cccc23)CC1,inactive,inactive,–,–
COc1ccc2c(c1)CCC1C2CC[C@@]2(C)C1CC[C@@H]2NCCCCCCN1C(=O)CCC1=O (some centres undefined),inactive,inactive,–,–
NS(=O)(=O)C#Cc1ccccc1,inactive,inactive,–,–
O=C1NC(O)=NC1(c1ccccc1)c1ccccc1,inactive,inactive,–,–
Cn1ncc(S(=O)(=O)Cc2ccccc2)c(Br)c1=O,inactive,12.6 µM (active),–,–
CCN1/C(=C/C(C)=O)Sc2ccc(OC)cc21,inactive,inactive,inactive,–
CN1[C@@H](CC(=O)c2ccccc2)CCC[C@H]1C[C@H](O)c1ccccc1,inactive,inactive,–,–

# Source: PubChem BioAssay (NCATS)
